HT1080 IDH1KD tx – kills HT-1080 cells with IDH1 knockdown; Potency, µM (titrated, usually from 46.1 µM), usual class: cytotoxic; HT-1080 IDH1 knockdown viability, ATP luminescence, 48 h; hit rate 2% among 360,000; AID 686971
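Luminescent ATP read-out (CellTiter-Glo, 10 min at room temperature) after 48 h compound exposure at 37 °C gave viability of IDH1-knockdown HT-1080 cells. Activity was normalised to DMSO and cell-free wells, then fitted as concentration-response curves.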
HT1080-NT tox – kills 2HG-producing HT-1080-NT fibrosarcoma cells; Potency, µM (series often up to 46.1 µM), actives largely listed as cytotoxic; HT-1080-NT fibrosarcoma viability, CellTiter-Glo ATP luminescence, 48 h; hit rate 1.6% among 360,000;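 further: NT is the 2HG producing partner of a matched IDH1 knockdown line; nearly all actives have a fitted effect of over 55% in size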
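Read-out is CellTiter-Glo luminescence after 10 minutes at room temperature, following 48 hours' compound treatment of HT-1080-NT cells (750 cells/well, RPMI, 5% FBS, 37 degrees C).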
DT40 TDP1 CPT – DT40-hTDP1 cell growth loss with CPT. chicken DT40 Tdp1-/-;hTDP1 cells + 20 nM CPT, ATP luminescence, 48 h. Potency, µM (top dose mostly 46.2 µM), usual class: inhibitors. hit rate 12% among 420,000. AID 686979; further: nearly all actives have a fitted effect of over 55% in size
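Cell growth measured by CellTiter-Glo luminescence after a minimum 48 h, 37 C compound exposure with 20 nM CPT in Tdp1-knockout DT40 cells stably expressing hTDP1, seeded 400/well; qHTS titration format.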
IL1B secr inh – blocks inflammasome-driven IL-1 beta release | THP-1 LPS/ATP IL-1B secretion, AlphaLISA, 16 h; hits give low values | activity change, % at 57.5 µM | hit rate 4.7% among 360,000 | AID 743279; in the data active means activity change below about -50%; inconclusive means mostly about -30% to -49%
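THP-1 cells pretreated 1 hr with compounds (up to 57.5 uM final), then stimulated with LPS (250 ng/mL final) plus ATP (1.25 mM final); secreted IL-1B measured by AlphaLISA after 16 hr, decreased signal indicating inhibition.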
DT40 TDP1 no CPT – qHTS for Inhibitors of human tyrosyl-DNA phosphodiesterase 1 (TDP1): qHTS in cells in absence of CPT | DT40 Tdp1-/- hTDP1 cells, no CPT, ATP luminescence, 48 h | Potency, µM (highest dose often 46.2 µM), hits mostly inhibitors | hit rate 15% among 420,000; further: nearly all actives have a fitted effect of over 55% in size
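Growth of hTDP1-complemented DT40 Tdp1-knockout cells is measured by ATP luminescence after at least 48 hr compound exposure at 37 °C, with DMSO substituting for the 20 nM CPT used in the parallel screen.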
Large screens that a line does not name were inactive. A selection: hits, their analogues and other compounds. The true share with any hit is near 19%. Unless noted, the call rests on the fitted dose curve; in most records, active means well fitted curve in the direction sought with a large enough effect; inconclusive means small, poorly fitted or top-dose-only effect, or another doubt; inactive means no such curve, though single readings can be large; an effect the other way counts as inactive or inconclusive.

CCOc1ccc(Oc2c(/C=N/NC(=O)C3CC3)c(C)nn2-c2ccccc2)cc1	DT40 TDP1 CPT inconclusive, DT40 TDP1 no CPT 15µM
Cc1cc(C)c(C(CC(=O)c2cccs2)C(C#N)C#N)c(C)c1 (centres undefined)	HT1080 IDH1KD tx inconclusive, HT1080-NT tox inconclusive, DT40 TDP1 CPT inconclusive, IL1B secr inh -105, DT40 TDP1 no CPT 26µM
Cc1cn2c(=O)cc(COc3ccc(C(C)(C)C)cc3)nc2s1	none (no result: HT1080 IDH1KD tx, HT1080-NT tox, IL1B secr inh)
Cc1ccc(CNS(=O)(=O)c2ccc3c(c2)CCN3C(=O)C2CCC2)cc1	DT40 TDP1 CPT inconclusive, DT40 TDP1 no CPT inconclusive
CC(=O)c1ccc(N2CCN(CC(O)COC(c3ccccc3)c3ccccc3C)CC2)cc1 (centres undefined)	HT1080 IDH1KD tx inconclusive, HT1080-NT tox inconclusive, DT40 TDP1 CPT 23µM, IL1B secr inh inconclusive, DT40 TDP1 no CPT inconclusive
Cc1cccc(/C=C2/C(=O)/C(=C/c3ccccc3C)C3CCC2N3C)c1 (centres undefined)	DT40 TDP1 CPT 21µM, DT40 TDP1 no CPT 18µM
C/C(CC(=O)Nc1cc(C)ccn1)=N\NC(=O)c1cccc(F)c1	none
c1cncc(-c2nc(NCCCN3CCOCC3)c3c4c(sc3n2)CCC4)c1	HT1080 IDH1KD tx inconclusive, HT1080-NT tox 18.4µM, DT40 TDP1 CPT inconclusive, IL1B secr inh -128.9, DT40 TDP1 no CPT 23.1µM
CCC(=O)N1CCc2cc(Br)cc(S(=O)(=O)N3CCCCC3CC)c21 (centres undefined)	DT40 TDP1 CPT inconclusive, DT40 TDP1 no CPT 21µM
OC(CN1CCCCC1)Cn1c2ccc(Cl)cc2c2cc(Cl)ccc21 (centres undefined)	HT1080 IDH1KD tx inconclusive, HT1080-NT tox 21µM, DT40 TDP1 CPT inconclusive, DT40 TDP1 no CPT 15µM (no result: IL1B secr inh)
COc1ccc(NC(=O)c2sc3nc4n(c(=O)c3c2C)CCC4)cc1Cl	none (no result: HT1080 IDH1KD tx, HT1080-NT tox, IL1B secr inh)
CN(C)CCSc1nc(O)c(-c2ccccc2)c(=O)n1-c1ccccc1	none
CCOC(=O)CCNC(=O)Nc1cc2nc(C)n(Cc3cccc(Cl)c3)c2nc1C	none
O=C(N/N=C\c1c(O)ccc2ccccc12)c1cncc(Br)c1	HT1080 IDH1KD tx 1µM, HT1080-NT tox inconclusive, DT40 TDP1 CPT 1.6µM, DT40 TDP1 no CPT 0.82µM
O=C(NCc1cccs1)c1cc(-c2ccccc2)nn1CC1CC(c2cccc([N+](=O)[O-])c2)=NO1 (centres undefined)	DT40 TDP1 CPT 16µM, DT40 TDP1 no CPT 15µM
Cc1ccc(Cl)cc1N1CCN(C(=O)c2cn(C3CCCCC3)c(=O)c3c2c2ccccc2n3C)CC1	DT40 TDP1 CPT 23µM, DT40 TDP1 no CPT 18µM (no result: HT1080 IDH1KD tx, HT1080-NT tox, IL1B secr inh)
COc1ccc2cc(C(=O)NCc3ccccc3)c(=Nc3ccc(C(=O)O)cc3)oc2c1	DT40 TDP1 CPT inconclusive, DT40 TDP1 no CPT 13µM
Cc1cc(C(=O)NC2CCCc3c2cnn3-c2cccc(C)c2C)n(C)n1 (centres undefined)	HT1080 IDH1KD tx inconclusive, HT1080-NT tox inconclusive, DT40 TDP1 CPT 0.15µM, DT40 TDP1 no CPT 0.21µM
COC(=O)C1CCN(Cc2ccc3c(c2)CN(C(=O)c2sc(C)nc2C)CCO3)CC1	none (no result: HT1080 IDH1KD tx, HT1080-NT tox, IL1B secr inh)
CN1CCN(c2ncnc3ccc(-c4ccc(C(=O)N(C)C)cc4)cc23)CC1	none (no result: HT1080 IDH1KD tx, HT1080-NT tox, IL1B secr inh)
O=C1C(=Cc2ccncc2)CCCc2ccccc21	HT1080 IDH1KD tx inconclusive, DT40 TDP1 CPT 23µM, IL1B secr inh inconclusive, DT40 TDP1 no CPT 21µM
O=C(NCC(=O)N1CCCC1)c1ccccc1F	none
CCOCC(=O)Nc1cc(C(=O)OC)cc(C(=O)OC)c1	none
O=C1C2ON(c3ccc(Br)cc3)C(c3cccnc3)C2C(=O)N1C1CCCCC1 (centres undefined)	DT40 TDP1 CPT inconclusive, DT40 TDP1 no CPT 18.4µM
CCCCCn1c2c(c(=N)c3ccccc31)CCC2	HT1080 IDH1KD tx 2.9µM, HT1080-NT tox inconclusive, DT40 TDP1 CPT 1.8µM, IL1B secr inh inconclusive, DT40 TDP1 no CPT 1.5µM
C=CCn1c(SCC(=O)Nc2ccccc2F)nc2ccccc2c1=O	none
N#CC12COC3(CCCCC3C1(C#N)C#N)OC2=N (centres undefined)	DT40 TDP1 CPT 2.3µM, DT40 TDP1 no CPT 2.6µM
CCOC(=O)C1=C(CSc2nc3c(cc2C#N)CN(C)CC3)OC(N)=C(C#N)C1c1ccc(F)cc1 (centres undefined)	DT40 TDP1 CPT inconclusive, DT40 TDP1 no CPT inconclusive
COc1ccc(C2SCC(=O)N2Cc2ccccc2)cc1 (centres undefined)	DT40 TDP1 CPT inconclusive, DT40 TDP1 no CPT inconclusive
Cn1c(CC(=O)Nc2ccccc2F)nnc1SCC(=O)Nc1nccs1	none
Cc1ccccc1OCCN1C(=O)c2ccccc2C1=O	none
COc1cccc(CNC(=O)CSC2=Nc3ccccc3N=C(c3ccc(F)cc3)C2)c1	DT40 TDP1 CPT 21µM, DT40 TDP1 no CPT inconclusive (no result: HT1080 IDH1KD tx, HT1080-NT tox, IL1B secr inh)
Cc1ccc2c(c1)N(C(=O)CCC(=O)NC1CCN(Cc3ccccc3)CC1)CC(C)O2 (centres undefined)	DT40 TDP1 CPT 21µM, DT40 TDP1 no CPT inconclusive
CCC(C(=O)NC1CCCC1)n1c(C2CCCC2)nc2ccccc21 (centres undefined)	DT40 TDP1 no CPT inconclusive
O=C(CN1CCN(Cc2ccc(Cl)cc2)C1=O)NCCCN1CCN(c2ccc(F)cc2)CC1	HT1080 IDH1KD tx 15.8µM, HT1080-NT tox inconclusive, DT40 TDP1 CPT 8.91µM, IL1B secr inh -69.8, DT40 TDP1 no CPT 10µM
CC1=C(C(=O)N2CCOCC2)C(c2ccc(O)cc2)NC(=S)N1 (centres undefined)	none
COc1cc(C)ccc1OCC(=O)OCC(=O)c1[nH]c(C)c(C(C)=O)c1C	none
CC[C@@H](C)[C@H](N)C(=O)NC[C@H]1O[C@@H](n2cnc3c(N)ncnc32)[C@H](O)[C@@H]1O	none
Cc1ccc(CNc2nc(-c3ccco3)nn2S(=O)(=O)c2ccc3ccccc3c2)cc1	none (no result: HT1080 IDH1KD tx, HT1080-NT tox, IL1B secr inh)
O=C(NC1CC1)c1ccc(Cl)c(S(=O)(=O)N2CCOCC2)c1	none
CCOC(=O)c1c(-c2ccccc2)oc2ccc(NS(=O)(=O)c3ccccc3)cc12	DT40 TDP1 CPT inconclusive (no result: HT1080 IDH1KD tx, HT1080-NT tox, IL1B secr inh)
CC1=C(C(=O)N2CCCCCC2)CC(CC(=O)NC2CCCC2)C(=O)N1Cc1ccc(F)cc1 (centres undefined)	DT40 TDP1 no CPT inconclusive
COc1cccc(CNC(=O)c2ccc3c(c2)nc2n3CCOC2)c1OC	none (no result: HT1080 IDH1KD tx, HT1080-NT tox, IL1B secr inh)
O=c1cc(/C=C/c2cccs2)[nH]c2ccccc12	HT1080 IDH1KD tx 7.08µM, DT40 TDP1 CPT 2.59µM, DT40 TDP1 no CPT 2.06µM
Cc1cccc2c1N(CCOc1ccccc1Cl)C(=O)C2=O	DT40 TDP1 CPT 2.6µM, DT40 TDP1 no CPT 2.6µM
Cc1oc(-c2cccc(NC(=O)c3ccccn3)c2)nc1CNC(=O)c1cc(F)c(F)cc1F	none (no result: HT1080 IDH1KD tx, HT1080-NT tox, IL1B secr inh)
